Screens (PubChem BioAssay)
GDH-TPI counter-1 = GDH-TPI coupling enzyme inhibitors, primary screen, artefact control for M. tuberculosis FBA inhibitor project, biochemical, absorbance, full deck; GDH-TPI coupled enzyme counterscreen, NADH absorbance; inhibition, % at 4.8 µM; 360,000 tested, 1.2% active; in the data active = inhibition above about 30%
FBA Mtb inh = Mtb FBA enzyme inhibitors, primary screen, biochemical, fluorescence, strain H37Rv. purified M. tuberculosis FBA, fluorescence read-out. 360,000 tested, 2.3% active. Fructose-bisphosphate aldolase (Mycobacterium tuberculosis (strain ATCC 25618 / H37Rv)), …. AID 588726, 2011. inhibition, % at 1 µM
Target sequence (P9WQA3 whole entry, looked up): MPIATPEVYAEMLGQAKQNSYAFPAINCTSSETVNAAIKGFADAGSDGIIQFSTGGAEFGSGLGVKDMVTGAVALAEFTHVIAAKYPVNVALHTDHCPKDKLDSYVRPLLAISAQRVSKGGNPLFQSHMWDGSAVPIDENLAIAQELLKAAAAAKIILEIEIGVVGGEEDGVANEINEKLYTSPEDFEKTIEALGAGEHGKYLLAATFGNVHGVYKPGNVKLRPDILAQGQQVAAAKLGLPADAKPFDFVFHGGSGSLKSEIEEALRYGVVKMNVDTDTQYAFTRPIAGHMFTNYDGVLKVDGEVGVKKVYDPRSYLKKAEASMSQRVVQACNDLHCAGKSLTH
FadD28 FP inh = inhibitors of FadD28 bisubstrate probe binding, primary screen, biochemical, fluorescence polarization, single point; Mycobacterium tuberculosis FadD28 fatty-acid-AMP ligase; inhibition, % at 12.5 µM; 360,000 tested, 0.22% active; AID 588549, 2011; in the data active = inhibition above about 8.5%, passing the limit was not always enough
UGM FP inh = M. tuberculosis UGM enzyme inhibitors, primary screen, biochemical, fluorescence polarization, single point; UDP-galactopyranose mutase (Mycobacterium tuberculosis (strain ATCC 25618 / H37Rv)), …; purified UGM, fluorescence polarization probe displacement; inhibition, % at 10 µM; 320,000 tested, 0.06% active; AID 504406, 2011; in the data active = inhibition above about 10%, passing the limit was not always enough
Mtb betalactam = beta-lactam sensitization of Mtb H37Rv, H37Rv. inhibition, % at 25 µM. M. tuberculosis H37Rv growth with meropenem, percent inhibition. 330,000 tested, 0.27% active; call rule not given here;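 also: growth measured after seven days incubation then overnight dye step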
Rv3671c protease = Rv3671c serine protease inhibitors, primary screen, biochemical, fluorescence polarization, M. tuberculosis H37Rv | AID 2606, 2010 | inhibition, % at 5.96 µM | P9WHR9 | 320,000 tested, 0.048% active; in the data active = inhibition above about 38%;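 also: extracellular domain of Rv3671c used as enzyme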
Mtb FBA confirm = M. tuberculosis aldolase blockers, biochemical, fluorescence, strain H37Rv, confirmation. purified M. tuberculosis FBA, fluorescence read-out. shares compounds with FBA Mtb inh. inhibition, % at 1 µM. 5,600 tested, 78% active. AID 651616, 2012
GDH-TPI counter-2 = GDH-TPI coupling enzyme inhibitors, artefact control for M. tuberculosis FBA inhibitor project, biochemical, fluorescence, high throughput; shares compounds with FBA Mtb inh; GDH-TPI coupled enzyme counterscreen; inhibition, % at 1 µM; 5,600 tested, 81% active; in the data active = inhibition above about 10%
Hits are given with their value; i = inactive; nt = no result given; + = active, no number. Compounds with a hit are over-represented: about 3.7% of the library has one in this group of screens. Rule as the data show it, unless noted: active = inhibition above about 27%; inactive = the rest.

SMILES | GDH-TPI counter-1 | FBA Mtb inh | FadD28 FP inh | UGM FP inh | Mtb betalactam | Rv3671c protease | Mtb FBA confirm | GDH-TPI counter-2
CC(=O)c1cc2c(s1)-c1cc(F)ccc1OC2 | i | 87 | i | i | i | i | 63 | 51
COc1ccccc1CN(C(=O)c1cnccn1)C(C(=O)NC1CCCCC1)c1cc(OC)c(OC)c(OC)c1 (stereo unspecified) | i | i | i | i | i | i | nt | nt
COc1ccccc1Cc1c(C2CCCCC2)nc2ccc(Cl)cn12 | nt | i | i | nt | nt | nt | nt | nt
COc1ccc2[nH]c(C(=O)O)c(CCNC(C)=O)c2c1 | i | 49 | i | i | i | i | 125 | 106
COc1cccc(-c2cnc3c(NC=O)cc(-c4cccc(C(=O)N(C)C)c4)cn23)c1 | i | i | i | nt | nt | nt | nt | nt
O=C1CCCC/C1=C/Nc1ccc2c(c1)OCO2 | i | i | i | i | i | i | nt | nt
COc1cc(-c2coc3c(C(=O)NCc4ccccc4)cccc23)ccc1O | i | i | i | nt | nt | nt | nt | nt
CC(C)N(C(=O)[C@H]1C[C@H](CC(=O)NCCN2CCOCC2)C(=O)N2CCc3c([nH]c4cc(CCC(=O)N(C)C)ccc34)[C@]12C)C(C)C | i | i | i | nt | nt | nt | nt | nt
O=C(CC[C@H]1O[C@@H](n2ccc(=O)[nH]c2=O)[C@H](O)[C@@H]1O)NCCc1c[nH]c2ccccc12 | nt | i | i | nt | nt | nt | nt | nt
CN(Cc1ccco1)S(=O)(=O)c1nnc(NC(=O)c2ccccc2Cl)s1 | i | i | i | i | i | i | nt | nt
COc1ccc(Br)cc1/C=N/NC(=O)c1cc(OC)c(OC)c(OC)c1 | i | i | i | i | i | i | nt | nt
FC(F)(F)c1cc(-c2cccs2)nc2cc(-c3ccccc3)nn12 | i | i | i | i | i | i | nt | nt
COc1ccc2[nH]c(C(=O)NCCCn3ccnc3)cc2c1 | i | 86 | i | i | i | i | 125 | 90
CCCCn1c(-c2cccnc2)nc2cc3[nH]c(=O)c(C(C)C)nc3cc21 | 30.9 | 63.6 | i | i | i | i | + | 170.1
COc1ccc(C(=O)NCC2CCCO2)cc1 (stereo unspecified) | i | i | i | i | i | i | nt | nt
c1ccc(CCNc2cc(-c3ccc4ccccc4c3)nc3ccnn23)nc1 | i | i | i | nt | nt | nt | nt | nt
CC1(C(=O)NS(=O)(=O)c2cccs2)CCN1C(=O)Cc1ccc(Cl)cc1Cl (stereo unspecified) | i | i | i | nt | nt | nt | nt | nt
c1ccc2c(c1)nc(N1CCOCC1)c1c3ccccc3[nH]c21 | i | 31.3 | i | i | i | i | 62.0 | 62.8
CCOC(=O)C(C)N1c2cccc3cccc(c23)S1(=O)=O (stereo unspecified) | i | i | i | nt | nt | nt | nt | nt
N#Cc1ccccc1OCC(=O)OCC(=O)N1CCN(C(=O)c2ccco2)CC1 | i | 74 | i | i | i | i | 170 | 147
O=C(CSc1ncccn1)NC(=O)NC1CCCC1 | i | i | i | nt | nt | nt | nt | nt
C=CCNC(=O)C(C#N)c1nc2ccccc2nc1N1CCCCCC1 (stereo unspecified) | i | 41 | i | i | i | i | + | +
CC1CCCC(C)N1NC(=S)Nc1ccc(OC(F)F)cc1 (stereo unspecified) | i | 55 | i | i | i | i | 60 | 53
CCOC(=O)C1=C[C@@H](C(C)C)N(S(=O)(=O)c2ccc(C)cc2)[C@H]1c1ccccc1F | nt | i | i | nt | nt | nt | nt | nt
N#C/C(=C\c1coc2ccc(O)cc2c1=O)C(=O)Nc1nc2ccccc2s1 | i | i | 29 | i | i | i | nt | nt
SMILES | GDH-TPI counter-1 | FBA Mtb inh | FadD28 FP inh | UGM FP inh | Mtb betalactam | Rv3671c protease | Mtb FBA confirm | GDH-TPI counter-2
COc1ccc(-c2ccc3oc(-c4ccc(OC)cc4)c(C#CCCO)c3c2)cc1 | i | i | i | i | i | i | nt | nt
O=C(COc1ccc2c3c(c(=O)oc2c1)CCCC3)NCCCN1CCOCC1 | i | 29 | i | i | i | i | 89 | 64
COc1cc(SC)ccc1C(=O)Nc1cccc(S(=O)(=O)NC2=NCCC2)c1 | i | i | i | i | i | i | nt | nt
O=C(COC(=O)c1cnccn1)NCc1ccccc1Cl | i | i | i | nt | nt | nt | nt | nt
Cc1cc(=O)oc2cc(NC(=O)c3ccccc3OC(F)F)ccc12 | i | 53 | i | i | i | i | 70 | 49
COc1ccc2[nH]c(C(=O)NCCc3ccccc3)cc2c1 | i | 48 | i | i | i | i | i | i
CC(=O)Oc1ccc2c(C)c(CC(=O)N3CCN(C(=O)C4COc5ccccc5O4)CC3)c(=O)oc2c1C (stereo unspecified) | i | 44 | i | i | i | i | i | i
CC(Oc1ccc2c3c(c(=O)oc2c1)CCCC3)C(=O)NCc1ccncc1 (stereo unspecified) | i | 51 | i | i | i | i | i | i
COC(=O)c1[nH]c2ccc(Cl)cc2c1NC(=O)Oc1ccccc1 | i | 66.2 | i | i | i | i | i | i
C=CCOc1ccc2c(CC)cc(=O)oc2c1C | i | 41 | i | i | i | i | + | 164
CC(C)Cn1cc(C(=O)N2CCOCC2)c2c3ccccc3n(C)c2c1=O | i | 40.6 | i | i | i | i | 42.5 | 25.8
COc1cccc(C(=O)OCC(=O)NC(=O)NC2CCCC2)c1O | i | i | 12 | i | i | i | nt | nt
CC1Cc2ccccc2N1C(=O)c1cc2cccnc2n(C)c1=O (stereo unspecified) | i | i | i | i | i | i | nt | nt
COc1ccc(-c2nnc(-c3cc(OC)c(OC)c(OC)c3)o2)cc1OC | i | 89 | i | i | i | i | 40 | 28
Cc1ccc(NC(=O)CNc2ccccc2N2CCCC2=O)cc1S(=O)(=O)N1CCOCC1 | i | i | 21.3 | nt | nt | nt | nt | nt
CC(=O)Oc1ccc(-c2cc3ccccc3oc2=O)cc1 | 36.5 | 74.7 | i | i | i | i | + | +
CCCCCCSc1cccc(-c2nc3cc(C)ccn3c2NCc2ccccc2)c1 | i | 28 | i | i | i | i | 122 | 104
OC(c1ccccc1)(c1nc(-c2cccc3cccnc23)cs1)C(F)(F)F (stereo unspecified) | i | i | i | nt | nt | nt | nt | nt
Cc1nc2ccc(C(=O)O)cc2c2c1CC(C)S2 (stereo unspecified) | i | 60.6 | i | i | i | i | 43.7 | 30.0
